Bioassay records as filed in PubChem.
The sample as a whole holds a higher share of hits than the screen did.
Pf Dd2 growth: Plasmodium falciparum Dd2 growth inhibition | P. falciparum Dd2 growth, SYBR Green, 72 h | Potency, µM (titrated, usually from 28.9 µM), inactives show at the top dose activity, negative = inhibition, hits mostly inhibitors | 120,000 compounds, 4.3% hits; active = well fitted inhibition curve with a large enough effect;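 note: plate controls were DMSO vehicle for no effect and reference drug for full effect; nearly all actives have a fitted effect of over 65% in size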
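Readout: SYBR Green fluorescence, 485 nm excitation, 535 nm emission, after ~16 h lysis at 37C. Before that, Dd2-infected red cells (2.5% hematocrit) grew 72 h with compound, 29 uM top final concentration.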
Numbers without * were called inactive; i = inactive; [ ] = another dose, or the depositor's remark. Potency is the fitted concentration of half-maximal effect.

SMILES	Pf Dd2 growth
CC(=O)Nc1ccc(-c2nnc3n2CCCC3)cc1	25%
CN(CC[C@H]1CN(C(=O)NC2CCCCC2)CC[C@H]1CC(=O)O)c1ccccc1	i
CCN(CC)CCCNC(=O)Cc1csc2nc(-c3ccc(Cl)cc3)cn12	8.9µM*
COC[C@H]1CCCN1[C@@H]1[C@H](O)[C@H](CO)O[C@@H]1CNC(=O)Nc1ccccc1	2%[44.1 µM]
N#Cc1ccccc1CN1CCCCCCNC(=O)[C@@H]2C[C@@H](C(=O)N3CCc4ccccc4C3)C[C@@H]21	3.2µM*
c1ccc(CCCNc2nccc(-c3ccccn3)n2)nc1	-4%
COc1ccc(NC(=O)C2CC(=O)N(c3n[nH]c4cccc(F)c34)C2)cc1Cl (configuration not stated)	-1%
COCCC(=O)N1CCN(C(=O)N2CC3CC(C2)[C@H]2CCCC(=O)N2C3)CC1 (some centres not stated)	-4%
CCn1nc(C)c(CCC(=O)NC2CCCc3c2[nH]c2c(Cl)cccc32)c1C (configuration not stated)	i
OCc1cccc(-c2ccc3ncc(Nc4ccccc4F)n3n2)c1	-6%[44.1 µM]
Cc1ccn2c(Nc3ccc4c(c3)OCO4)c(-c3ccc(O)cc3)nc2c1	13µM*
Cc1nc2c(N)cccn2n1	6%
COc1ccc(-c2cc(-c3ccncc3)c3cncn3c2)cc1	11µM*
Cc1ccc(C(=O)N2CCC3(CC2)NC(=O)N(c2ccccc2Cl)N3)c(C)c1	-10%
Cc1nn2c(c1-c1ccccc1Oc1ccccc1)N(CC1CC1)CCC2	i
CC(C)COC(=O)/C(C#N)=C\c1ccc(-c2ccccc2Cl)o1	1.1µM*
COc1ccccc1C(=O)N1CCC(CCOc2ccncc2)C1 (configuration not stated)	8%
CC1=C[C@@H](CN2CCCCC2)[C@H](C(C)C)C[C@H]1Cc1nnc(-c2cncn2C)o1	7.9µM*
O=C(NC1CCN(Cc2ccccc2)CC1)c1ccc(Cn2c(=O)c3ccccc3n(Cc3ccc(F)cc3)c2=O)cc1	10µM*
Cc1ccc(NC(=O)N[C@@H]2C=C(C(=O)NCC(N)=O)C[C@@H](O)[C@@H]2O)cc1	6%[44.1 µM]
O=C(Nc1ccccc1)N1CCC2(CCCCO2)CC1	i
Cc1nonc1OCCNC(=O)C1CCC(=O)N(CCN2CCOCC2)C1 (configuration not stated)	17%
CCc1ccc(NC(=O)Cn2ccn3nc4c(c3c2=O)CC(C)CC4)cc1 (configuration not stated)	i
COc1ccc(C(CNC(=O)COc2ccc(C)c(C)c2)N2CCCCC2)cc1 (configuration not stated)	11µM*
CC(C)N1C(=O)CO[C@H](c2ccc(NC(=O)NCc3ccccc3)cc2)[C@H]1CO	-30%[44.1 µM]
SMILES	Pf Dd2 growth
COCC1CN(C(C)=O)CC12CCN(C(=O)NCc1ccco1)CC2 (configuration not stated)	29%
COCC(=O)N[C@H]1CC[C@]2(C)CC[C@@H]3[C@H](OC(=O)[C@H]3C)[C@H]2[C@@H]1C	-7%[44.1 µM]
O=c1[nH]c(C2CCCN(Cc3ccsc3)C2)nn1-c1ccccc1 (configuration not stated)	i
N#Cc1ccc(CN2CCCCCCNC(=O)[C@@H]3C[C@@H](C(=O)N4CCc5ccccc5C4)C[C@@H]32)cc1	2.8µM*
COc1cccc(N2C(=O)NC(=NC3CCCCC3)C23CCN(Cc2ccc(F)cc2)C3)c1 (configuration not stated)	-1%
COc1ccc(CN2Cc3cc(NC(=O)c4cccc(F)c4)ccc3OCC2=O)c(OC)c1	i
CC(C)Oc1cc(N(C)CC2CC(=O)N(C(C)(C)C)C2)nc(N)n1 (configuration not stated)	-2%
CC1=C(C(=O)Nc2ccccc2)C(c2ccccc2)n2nc(-c3ccco3)nc2N1 (configuration not stated)	i
Cc1ccc(-c2nn3c(=O)cc(CN4CCN(C(=O)COc5ccc(C)c(C)c5)CC4)nc3s2)cc1	-6%
C[S+](=O)([O-])N1CC2(CCN(Cc3c[nH]c4ccccc34)CC2)Cc2ccccc21	11µM*
O=C(N[C@H]1CCN2C(=O)c3cc(-c4ccc(Cl)cc4)ccc3NC(=O)[C@H]12)c1cccs1	-17%
O=C(c1ccc(C(F)(F)F)cc1)N1CCCC2(CC(c3ccccc3)=NO2)C1 (configuration not stated)	8%
Cc1cn2nc(C(=O)NCc3cccc(Cl)c3)cc2c(=O)[nH]1	8%
CC(=O)N1CCN(C(=O)c2cc3ccccc3[nH]c2=O)CC(O)C1 (configuration not stated)	2%
CC1=Nc2cc(C(=O)NC3CCCC3)ccc2Sc2ccc(Br)cc21	7.9µM*
CCOc1ccccc1C1NC(=O)N(CC(=O)Nc2cccc(C(F)(F)F)c2)C2=C1C(=O)OC2 (configuration not stated)	-9%
NC(=O)c1cccc(-c2n[nH]c3c2CC(=O)N(CC2CCOCC2)C3)c1	4%[44.1 µM]
CCOc1ccc(C(=O)Nc2ccc3nc(N(CC)CC)cc(C)c3c2)cc1	-8%
OCc1ccc(-c2cc(-c3ccncc3)c3cncn3c2)cc1	-6%[44.1 µM]
O=C(Nc1cccc(OC(F)(F)F)c1)c1cc(-c2ccc[nH]2)n[nH]1	-24%
COc1ccc(CNC(=O)N[C@H](Cc2ccccc2)C(=O)N2CCOCCNC(=O)CC2)cc1	-20%
CNC(=O)[C@@H](c1ccc(Cl)cc1)N1CCC[C@H]1C(=O)NC(C)(C)C	-12%[44.1 µM]
Cc1ncc2c(c1CNC(=O)Cc1ccc(C(F)(F)F)cc1)CCNC2	-28%
N#Cc1cccc(CN2Cc3[nH]cnc3C[C@H]2C(=O)NCc2ccco2)c1	-6%[44.1 µM]
O=C(Nc1cccc(F)c1)N1CCC(O)(c2csc(CN3CCOCC3)n2)CC1	-6%[44.1 µM]
SMILES	Pf Dd2 growth
Cc1oc2c(c1C(=O)N1CCOCC1)CN(Cc1cccnc1)CC2	-6%
O=C1Nc2ccccc2CC12CCN(Cc1cccnc1)CC2	-13%[44.1 µM]
COc1ccccc1NC(=O)CSc1nc(-c2ccc(C)cc2)nc2c1Cc1c(CO)cnc(C)c1O2	-25%
COC(=O)c1ccc(Cn2c(SCC(=O)Nc3ccc(F)cc3)nc3ccccc32)cc1	22%
CCOc1ccc(-c2cc3c(=O)n(CC(O)c4ccc(C(C)C)cc4)ccn3n2)cc1 (configuration not stated)	i
CC1CCCN(C(=O)Cn2ccn3nc4c(c3c2=O)CCCC4)C1 (configuration not stated)	-18%
CCC(=O)Nc1ccc([C@H]2OCC(=O)N(Cc3ccc(F)cc3)[C@@H]2CO)cc1	12%[44.1 µM]
NC(=O)Cc1c[nH]c2ncc(-c3ccc(Oc4ccccc4)cc3)cc12	i
COCCCNC(=O)C1c2ccccc2C(=O)N(CC(C)C)C12CCCCC2 (configuration not stated)	-8%
COc1ccc(CCNC(=O)Cn2ccn3nc4c(c3c2=O)CCCCC4)cc1OC	49%
O=C(CC1COCCN1)N1CCC2(CCC(=O)N(CCc3ccncc3)C2)CC1 (configuration not stated)	5%
COc1ccc(Nc2ncc(C(=O)Nc3cccc(Cl)c3)c3ccccc23)cc1	i
